This is a sample that favours compounds with a hit; in the whole collection about 2.3% have one here.
Peg3 imprint: qHTS Assay for Compounds that Induce Erasure of Genomic Imprints | mouse ES Peg3-LacZ reporter, beta-gal luminescence, 40 h | Potency, µM (highest dose often 60.7 µM), for inactives: at the highest dose activity change, positive = activation, actives largely listed as activators | 110,000 tested, 0.02% active | AID 1948, 2009
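Each well holds 300 Peg3LacZ-Neo (maternal) female ES cells incubated 40 h at 37C, 5% CO2. LacZ is measured by BetaGlo luminescence, with AC50 and maximum efficacy derived from dose-response curves.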
IkB sig inh: IkB Signaling | ABC-DLBCL IkBa-CBG/CBR dual luciferase ratio, 4 h; response scale: scaled: untreated 0%, proteasome inhibitor 100% | Potency, µM (titrated, usually from 57.1 µM), without a hit: at the highest dose IkBa stabilization activation | 110,000 tested, 0.04% active; active means well fitted curve in the direction sought with a large enough effect in the signal ratio, not every such curve was filed as active; inconclusive means small, poorly fitted or top-dose-only effect, or a change in a side signal; the % refers to the signal ratio;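 further: the direction sought is a rising ratio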
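In this assay, an IκBα–CBG68 fusion accumulates when IKK-driven degradation is blocked; native CBR normalizes for cell number. OCI-Ly3 cells were treated 4 h with compound and doxycycline, then green and red light read after Chroma-Glo addition.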
p53ts 32C kill: qHTS Screen for Compounds that Selectively Target Cancer Cells with p53 Mutations: Cytotoxicity of p53ts Cells at the Permissive Temperature | H1299-p53A138V at 32C, ATP luminescence viability, 24 h | Potency, µM (series often up to 46.1 µM), for inactives: at the highest dose activity change, negative = cytotoxicity, actives largely listed as cytotoxic | 130,000 tested, 0.93% active | AID 924, 2007;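 further: 0% = DMSO and -100% = full killing by reference compound; nearly all actives have a fitted effect of over 55% in size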
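ATP-content luminescence (ATPlite) read-out after 24 h compound exposure at 32C in H1299-p53A138V cells (600/well). Tested up to 46 uM. Normalized to DMSO (0%) and 100 uM tamoxifen (100% killing); Hill-fit AC50.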
p53ts 39C kill: qHTS Screen for Compounds that Selectively Target Cancer Cells with p53 Mutations: Cytotoxicity of p53ts Cells at the Nonpermissive Temperature; H1299-p53A138V viability at 39C, ATP luminescence, 24 h; Potency, µM (series often up to 46.1 µM), for the others: top-dose activity change, negative = cell killing, hits mostly cytotoxic; 130,000 tested, 1.5% active; further: on the % scale 0 is the no-effect control and ±100 the full control effect; nearly all actives have a fitted effect of over 55% in size
ERK AVP inh: qHTS Assay for Inhibitors of the ERK Signaling Pathway using a Homogeneous Screening Assay; HEK293-V1b, vasopressin-stimulated pERK AlphaScreen; Potency, µM (doses to about 57.5 µM), for inactives: at the highest dose activity, negative = inhibition, most hits filed as inhibitors; 72,000 tested, 0.99% active; further: on the % scale 0 is the no-effect control and ±100 the full control effect; nearly all actives have a fitted effect of over 55% in size
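HEK293 cells stably expressing V1b receptor, preincubated 30 min at 37 °C with compound, then stimulated 5 min with 25 nM vasopressin. Phospho-ERK by AlphaScreen SureFire after 5 h RT; normalized to DMSO and vasopressin; AC50 by Hill fit.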
Starred values were filed as active, the others as inactive; ? = inconclusive; / = no result shown; [ ] = another dose, or the depositor's remark. Unless noted, the call rests on the fitted dose curve; in most records, active means well fitted curve in the direction sought with a large enough effect; inconclusive means small, poorly fitted or top-dose-only effect, or another doubt; inactive means no such curve, though single readings can be large; an effect the other way counts as inactive or inconclusive. Potency means the concentration at half of the fitted maximal effect.

SMILES	Peg3 imprint	IkB sig inh	p53ts 32C kill	p53ts 39C kill	ERK AVP inh
CN(C)c1ccc(C(=C2C=CC(=[N+](C)C)C=C2)c2ccc(N(C)C)cc2)cc1	-47%	?	?	?	10µM*
Cc1cccc(N2CCN(C(=O)CSCc3c(C)noc3C)CC2)c1C	-22%	10%	-16%	-19%	25µM*
CC(C)c1ccc(C2c3c(-c4ccccc4O)n[nH]c3C(=O)N2CCc2ccccc2)cc1 (stereo not drawn)	-8%[10.9 µM]	?	-11%	25µM*	/
COc1ccc(COC(=O)N/N=C2/C[C@@H](O)[C@@H](O)[C@@H]3[C@@H]4C(=O)N(C5CCCCC5)C(=O)[C@H]4CC[C@@H]23)cc1	/	/	-5%[9.22 µM]	6%[9.22 µM]	-6%[11.5 µM]
CCCCCCCC/C=C\CCCCCCCC(=O)NCc1ccc(O)c(OC)c1	-13%	0%	?	32µM*	13%
Cc1noc(NS(=O)(=O)c2ccc(NC(=O)COc3ccc(Cl)cc3Cl)cc2)c1C	-1%	3%	10%	-9%	2.5µM*
Cc1ccc(C(=O)Cn2c3c(sc2=N)CCCC3)cc1	-76%	0%	2µM*	1.6µM*	?
CCOc1ccc(NC(=O)Cn2c(=O)n(-c3ccccc3)c(=O)c3c4c(sc32)CCCC4)cc1	20%[10.9 µM]	-1%	-9%	-10%	/
Cc1ccc(C2c3c(-c4ccccc4O)n[nH]c3C(=O)N2CCc2ccccc2)cc1 (stereo not drawn)	-23%[10.9 µM]	?	13µM*	32µM*	/
CN(C)c1ccc(/C=N\NC(=O)c2cnc3ccccc3c2)cc1	-8%[10.9 µM]	1%[11.4 µM]	-7%[9.22 µM]	1%[9.22 µM]	11%[11.5 µM]
CCCCCCC#CC1C=CC(OC(C)=O)C(COC(C)=O)O1 (stereo not drawn)	/	/	-8%[9.22 µM]	-20%[9.22 µM]	1%[11.5 µM]
CC[C@H](CN(C)C)C(=O)c1ccco1	-14%[10.9 µM]	1%[11.4 µM]	10%[9.22 µM]	6%[9.22 µM]	-11%[11.5 µM]
CCN(c1ccccc1)S(=O)(=O)c1nnc(NC(=O)c2cccs2)s1	-85%[10.9 µM]	-144%	1µM*	1.3µM*	/
c1cncc(Nc2nc(-c3cccnc3)cs2)c1	-15%	-9%	9%	2%	?
Cc1cc(C(=O)COC(=O)CNC(=O)c2ccco2)c(C)n1Cc1ccco1	/	/	/	16%	/
CCCCN(C(=O)NC(=O)Nc1nc2ccc(OC)cc2s1)S(C)(=O)=O	-49%	-4%	13µM*	?	4%
CCN1CCN(c2ncnc3c2cnn3-c2ccc(C)cc2)CC1	-12%[10.9 µM]	-1%	-17%	?	/
CCOc1ccc(-c2cc(CCCC(=O)Nc3cccc(OC)c3)no2)cc1	-45%	3.2µM*	3%	0%	?
CCOc1ccc(C(=O)NCC2CCCO2)cc1 (stereo not drawn)	-25%	-1%	-9%	3%	-13%
N#CC1=C(N)Oc2n[nH]c(-c3ccccc3)c2C1c1cccnc1 (stereo not drawn)	-2%	6%	6%	-11%	24%
CC1(C)C(=O)NC2=C1C(=O)C(=O)c1ccccc12	-68%	?	1.3µM*	1µM*	-28%
O=C(O)/C(Cc1ccc([N+](=O)[O-])cc1)=N/O	-8%[10.9 µM]	3%[11.4 µM]	6%[9.22 µM]	4%[9.22 µM]	-17%[11.5 µM]
CC(C)c1ccc2oc(-c3cc(NC(=O)c4cccnc4)ccc3Cl)nc2c1	-11%[10.9 µM]	?	20µM*	?	/
CN1CCN(c2ccnc(-c3ccoc3)n2)CC1	-10%	-2%[11.4 µM]	4%	16%	-11%
CC1=C(c2ccc(F)cc2)S(=O)(=O)N=C1N1CCC(C(=O)NCCc2cccc(C)c2)CC1	-6%[10.9 µM]	?	10%	-22%	/
SMILES	Peg3 imprint	IkB sig inh	p53ts 32C kill	p53ts 39C kill	ERK AVP inh
CC(=NC1CCCCC1)c1ccccc1O	16%[10.9 µM]	2%[11.4 µM]	5%[9.22 µM]	-2%[9.22 µM]	-13%[11.5 µM]
Nc1nc(CN2CCN(c3ccccc3)CC2)nc(N2CCCc3ccccc32)n1	-6%	1%	-5%	-2%	-23%
Cc1ccc(-c2n[nH]c3c2C(c2cccc(O)c2)N(c2ccc(C(=O)O)cc2)C3=O)cc1 (stereo not drawn)	-7%[10.9 µM]	?	-19%	-1%	/
C[N+](C)(C)c1nc(N)nc2c1ncn2[C@H]1O[C@@H](CO)[C@@H](O)[C@H]1O	-2%[10.9 µM]	2%[11.4 µM]	1%[9.22 µM]	4%[9.22 µM]	8%[11.5 µM]
O=C(CSc1nc2ccccc2[nH]1)Nc1ccc2c(c1)OCCO2	-19%	?	-27%	?	32µM*
CO[C@H]1COC(=O)CCC[C@@H](C)[C@H](OC)COC(=O)[C@H]2CCCN2C(=O)C/C=C\[C@@H]1C	/	/	10%[9.22 µM]	7%[9.22 µM]	5%[11.5 µM]
O=C(O)[C@@H]1[C@H](C(=O)O)[C@H]2C(=O)C=C[C@H]1N2Cc1ccccc1	-19%[10.9 µM]	4µM*	6%[9.22 µM]	2%[9.22 µM]	4%[11.5 µM]
Cc1conc1NC(c1cccs1)c1ccc2cccnc2c1O (stereo not drawn)	-48%	?	13µM*	?	-23%
CCn1c(SCC(=O)Nc2nc3c(s2)CCCC3)nnc1-c1ccccc1	-10%	4%	-3%	-14%	32µM*
Cn1cc(/C=N/n2cnc3scc(-c4ccccc4)c3c2=O)c2ccccc21	-17%	-1%	16%	8%	-15%
CCOc1ccc(-n2nc3ccc(NC(=O)COc4ccccc4)cc3n2)cc1	-3%[10.9 µM]	-2%	-7%	10%	/
O=C1c2ccccc2C(=O)N1C[C@]1(C(=O)O)NCCS1(=O)=O	-5%[10.9 µM]	1%[11.4 µM]	0%[9.22 µM]	4%[9.22 µM]	5%[11.5 µM]
NC(=O)NCCS[C@H]1CCCC[C@@H]1O	-14%[10.9 µM]	-2%[11.4 µM]	4%[9.22 µM]	-5%[9.22 µM]	-2%[11.5 µM]
C=CCNc1nc(NCc2ccco2)nc(OCC)n1	9%	?	0%	0%	25µM*
CCOC(=O)CCN1C(=O)[C@@H]2[C@H]3C(=CC[C@H]2C1=O)C(=O)[C@H]1O[C@H]1[C@H]3O	/	/	-1%[9.22 µM]	-13%[9.22 µM]	16%[11.5 µM]
Cc1ccccc1Nc1nn2c(=O)c3ccc(C(=O)NCc4ccccc4)cc3nc2s1	-17%[10.9 µM]	0%	-28%	-4%	/
Nn1c(COc2ccccc2)nnc1SCc1cc(=O)[nH]c2ccccc12	6%	0%	6%	8%	-29%
Brc1ccc(-c2nc(-c3ccncc3)no2)o1	-27%	-1%	-6%	0%	-12%
CC(=O)Oc1ccc2c(c1)CCC1C2CC[C@]2(C)C(OC(C)=O)CCC12 (stereo partly drawn)	-20%	/	?	25µM*	-14%
CCCN1C(=O)C(O)(CC(=O)c2ccc(C(C)C)cc2)c2ccccc21 (stereo not drawn)	-1%[10.9 µM]	?	2%	?	/
C=C(CO)[C@H]1Cc2c(ccc3c(=O)c4c(oc23)COc2cc(OC)c(OC)cc2-4)O1	/	-1%[11.4 µM]	/	/	/
CCCS(=O)(=O)c1ncc(Cl)c(C(=O)N2CCN(c3ccc(OC)cc3)CC2)n1	-37%[10.9 µM]	?	?	13µM*	/
O=C(Nc1nc(-c2ccc(Cl)s2)cs1)c1cccs1	-10%	?	?	?	10µM*
Cc1nn(-c2ccccc2)c(Cl)c1C(=O)N1CCN(c2ncnc3c2cnn3-c2ccccc2)CC1	-25%	?	10µM*	?	7%
